# Test results: PubChem BioAssay (Tox21)
# Records with an inconclusive call do not appear. Active and inactive are the calls of the source. Calls come from the whole dose curve; as a rule, active = well fitted cell-killing curve with a large enough effect in the repeat runs; inconclusive = weak or mixed curves, or effect the other way; inactive = no such curve, though single readings can be large or run the other way.
# Assay: qHTS assay to identify small molecule antagonists of the vitamin D receptor (VDR) signaling pathway - cell viability counter screen (AID 743225); note: nearly all actives have a fitted effect of over 50% in size
# Conditions: VDR-bla HEK293T viability, CellTiter-Glo luminescence, 16 h; series mostly up to 61 µM
# Description: U.S. Tox21 Program National Center for Advancing Translational Sciences [NCATS] NIH Chemical Genomics Center [NCGC] U.S. Environmental Protection Agency [EPA] National Institutes of Environmental Health Sciences [NIEHS] National Toxicology Program [NTP] U.S. Food and Drug Administration [FDA] Tox21 Assay Overview: The vitamin D receptor (VDR), a member of nuclear hormone receptor superfamily, plays a critical role in calcium homeostasis and bone metabolism. It is also involved in cell differentiation and growth, and thrombogenicity. To identify the compounds that inhibit VDR signaling, the VDR-UAS-bla HEK 293T cell line (Invitrogen, Carlsbad, CA, USA) containing a beta-lactamase reporter gene under the control of an upstream activator sequence (UAS) was used to screen the Tox21 10K compound library. The cytotoxicity of the Tox21 compound library against the VDR-bla cell line was tested in parallel by measuring the cell viability using CellTiter-Glo assay (Promega, Madison, WI) in the same wells.
# Tox21 Assay Protocol Summary: VDR-bla cells were dispensed at 2,000 cells/5 uL of assay medium per well into black wall/clear-bottom 1536-well plates using a Multidrop Combi (Thermo Fisher Scientific, Waltham, MA) dispenser. After the assay plates were incubated at a 37C and 5% CO2 for 4 h, 23 nL of compounds dissolved in DMSO, positive controls or DMSO only was transferred to the assay plate by a Pintool station (Kalypsys, San Diego, CA), followed by addition of 1 uL of 1-alpha, 25-Dihydroxy Vitamin D3 (3 nM, final concentration in the wells) using a Bioraptr Flying Reagent Dispenser (FRD) workstation (Beckman Coulter, Indianapolis, IN). The plates were incubated at 37C and 5% CO2 for 16 h, and then 1 uL of LiveBLAzerTM B/G FRET substrate was added using a Bioraptr FRD. The plates were incubated at room temperature for 2 h and fluorescence intensity was measured by an Envision plate reader (PerkinElmer, Shelton, CT). For cell viability readout that measures cytotoxicity, 3 ul/well of CellTiter-Glo reagent was added into the assay plates using a Bioraptr FRD. After 30 min incubation at room temperature, the luminescence intensity in the plates was measured using a ViewLux plate reader (PerkinElmer).
row,SMILES,outcome
1,O=C(CCN1CC1)OCC(CO)(COC(=O)CCN1CC1)COC(=O)CCN1CC1,inactive
2,N#Cc1ccncc1,inactive
3,CC1(C)CON(Cc2ccccc2Cl)C1=O,inactive
4,COc1ncc(F)c2nc(S(=O)(=O)Nc3c(F)cccc3F)nn12,inactive
5,O=C(NCO)NCO,inactive
6,OCCBr,inactive
7,COC(=O)c1ccccc1S(=O)(=O)NC(=O)N(C)c1nc(C)nc(OC)n1,inactive
8,CS(=O)(=O)c1cc(C(F)(F)F)ccc1C(=O)c1cnoc1C1CC1,inactive
9,Cc1cc(C)c(C(=O)P(=O)(C(=O)c2c(C)cc(C)cc2C)c2ccccc2)c(C)c1,inactive
10,Cc1ncsc1CCCl,inactive
11,CC1COC2(c3ccccc3Cl)c3cc(Cl)ccc3NC(=O)CN12 (stereo not given),inactive
12,c1cc2c(c(N3CCNCC3)c1)OCCO2,inactive
13,CCOP(=S)(Oc1cnc(C(C)(C)C)nc1)OC(C)C (stereo not given),inactive
14,C=C(C)CN(CC)c1c([N+](=O)[O-])cc(C(F)(F)F)cc1[N+](=O)[O-],inactive
15,OCCSCSCCO,inactive
16,ClC(Cl)(Cl)C(Cl)(Cl)Cl,inactive
17,CN(N=O)C(N)=O,inactive
18,CCN(CC)CCOC(=O)C(C)(c1ccccc1)c1ccccc1,inactive
19,CCN(CC)C(C)C(=O)c1ccccc1 (stereo not given),inactive
20,CSc1ccc(C(=O)C(C)(C)N2CCOCC2)cc1,inactive

row,SMILES,outcome
1,O=CNC(N1CCN(C(NC=O)C(Cl)(Cl)Cl)CC1)C(Cl)(Cl)Cl (stereo not given),inactive
2,Nc1cc(Cl)ccc1O,inactive
3,NC(=O)c1cc([N+](=O)[O-])cc([N+](=O)[O-])c1,inactive
4,COP(N)(=S)Oc1ccccc1C(=O)OC(C)C (stereo not given),inactive
5,CCOP(=O)(OCC)OP(=O)(OCC)OCC,inactive
6,N#CCNCC#N,inactive
7,CCS(=O)(=O)C(C)(C)S(=O)(=O)CC,inactive
8,CC(C=O)Cc1ccc2c(c1)OCO2 (stereo not given),inactive
9,CN/C(=N\[N+](=O)[O-])NCC1CCOC1 (stereo not given),inactive
10,CCC1(c2ccccc2)C(=O)N=C(O)NC1=O (stereo not given),inactive
11,CCC/C(=N\OCC)C1=C(O)CC(CC(C)SCC)CC1=O (stereo not given),inactive
12,C[C@]1(O)CC[C@H]2[C@@H]3CCC4=CC(=O)CC[C@]4(C)[C@@]3(F)[C@@H](O)C[C@@]21C,inactive
13,O=c1oc2ccccc2c(O)c1C1CCCc2ccccc21 (stereo not given),inactive
14,CCCSC(=O)N(CCC)CCC,inactive
15,ClCC(Cl)Cl,inactive
16,O=C1OC(c2ccc(O)c(S(=O)(=O)O)c2)(c2ccc(O)c(S(=O)(=O)O)c2)c2c(Br)c(Br)c(Br)c(Br)c21,inactive
17,Nc1cnn(-c2ccccc2)c(=O)c1Cl,inactive
18,COC(=O)c1c(C(F)F)nc(C(F)(F)F)c(C2=NCCS2)c1CC(C)C,inactive
19,CCC(=O)C(CCN(C)C)(c1ccccc1)c1ccccc1,inactive
20,COc1cc(OC)nc(NC(=O)NS(=O)(=O)c2ncccc2OCC(F)(F)F)n1,inactive
